Experimental data: the supplement of paper PMC8728848
Only a selection was taken, and the strongest signals are over-represented in it overall.

What was measured:
Assay in all cases: glycan array binding signal (z-score within array); higher = stronger binding
Settings in all cases: glycan notation: IUPAC condensed, linker removed
[1] = target: Fuc(a1-2)Gal(b1-3)GlcNAc(b1-3)[Fuc(a1-2)Gal(b1-3)GlcNAc(b1-6)]GalNAc
Procedure, shortened: (§1)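 The Consortium for Functional Glycomics database supplied 3228 glycan arrays, of which those lacking an available protein sequence were dropped. The binding signal, a within-array Z-score, was averaged across arrays of the same protein sequence and across linkers. Negative scores can be read as non-binding.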

[2] = target: Fuc(a1-2)Gal(b1-4)GlcNAc(b1-3)Gal(b1-4)GlcNAc
Procedure, shortened: as §1

[3] = target: Fuc(a1-2)[Gal(a1-3)]Gal(b1-4)Glc
Procedure, shortened: as §1

[4] = target: Fuc(a1-2)[Gal(a1-3)]Gal(b1-4)[Fuc(a1-3)]GlcNAc
Procedure, shortened: as §1

[5] = target: Fuc(a1-2)[GalNAc(a1-3)]Gal(b1-3)GlcNAc(b1-6)GalNAc
Procedure, shortened: as §1

[6] = target: Fuc(a1-2)[GalNAc(a1-3)]Gal(b1-4)Glc
Procedure, shortened: as §1

[7] = target: Gal(a1-3)Gal(b1-4)[Fuc(a1-3)]GlcNAc
Procedure, shortened: as §1

[8] = target: Gal(a1-4)GlcNAc
Procedure, shortened: as §1

[9] = target: Gal(a1-6)Glc
Procedure, shortened: as §1

[10] = target: Gal(b1-3)GlcNAc(a1-6)Gal(b1-4)GlcNAc
Procedure, shortened: as §1

[11] = target: Gal(b1-3)GlcNAc(b1-3)Gal(b1-3)GlcNAc
Procedure, shortened: as §1

[12] = target: Gal(b1-3)GlcNAc(b1-3)Gal(b1-4)GlcNAc(b1-3)Gal(b1-4)GlcNAc(b1-2)[Gal(b1-3)GlcNAc(b1-3)Gal(b1-4)GlcNAc(b1-3)Gal(b1-4)GlcNAc(b1-6)]Man(a1-6)[Gal(b1-3)GlcNAc(b1-3)Gal(b1-4)GlcNAc(b1-3)Gal(b1-4)GlcNAc(b1-2)Man(a1-3)]Man(b1-4)GlcNAc(b1-4)[Fuc(a1-6)]GlcNAc
Procedure, shortened: as §1

[13] = target: Gal(b1-3)GlcNAc6S
Procedure, shortened: as §1

[14] = target: Gal(b1-4)GlcNAc(b1-2)[Gal(b1-4)GlcNAc(b1-6)]Man(a1-6)[Gal(b1-4)GlcNAc(b1-2)Man(a1-3)]Man(b1-4)GlcNAc(b1-4)GlcNAc
Procedure, shortened: as §1

[15] = target: Gal(b1-4)GlcNAc(b1-3)Gal(b1-4)GlcNAc(b1-3)Gal(b1-4)GlcNAc(b1-2)Man(a1-3)[Gal(b1-4)GlcNAc(b1-3)Gal(b1-4)GlcNAc(b1-3)Gal(b1-4)GlcNAc(b1-2)Man(a1-6)]Man(b1-4)GlcNAc(b1-4)[Fuc(a1-6)]GlcNAc
Procedure, shortened: as §1

[16] = target: Gal(b1-4)GlcNAc(b1-3)Gal(b1-4)GlcNAc(b1-3)Gal(b1-4)GlcNAc(b1-2)[Gal(b1-4)GlcNAc(b1-3)Gal(b1-4)GlcNAc(b1-3)Gal(b1-4)GlcNAc(b1-6)]Man(a1-6)[Gal(b1-4)GlcNAc(b1-3)Gal(b1-4)GlcNAc(b1-3)Gal(b1-4)GlcNAc(b1-2)Man(a1-3)]Man(b1-4)GlcNAc(b1-4)[Fuc(a1-6)]GlcNAc
Procedure, shortened: as §1

[17] = target: Gal(b1-4)GlcNAc(b1-3)Gal(b1-4)GlcNAc(b1-3)Gal(b1-4)GlcNAc(b1-3)Gal(b1-4)GlcNAc(b1-2)Man(a1-3)[Gal(b1-4)GlcNAc(b1-3)Gal(b1-4)GlcNAc(b1-3)Gal(b1-4)GlcNAc(b1-3)Gal(b1-4)GlcNAc(b1-2)Man(a1-6)]Man(b1-4)GlcNAc(b1-4)GlcNAc
Procedure, shortened: as §1

[18] = target: Gal(b1-4)GlcNAc(b1-3)Gal(b1-4)GlcNAc(b1-3)Gal(b1-4)GlcNAc(b1-3)Gal(b1-4)GlcNAc(b1-2)Man(a1-3)[Gal(b1-4)GlcNAc(b1-3)Gal(b1-4)GlcNAc(b1-3)Gal(b1-4)GlcNAc(b1-3)Gal(b1-4)GlcNAc(b1-2)Man(a1-6)]Man(b1-4)GlcNAc(b1-4)[Fuc(a1-6)]GlcNAc
Procedure, shortened: as §1

[19] = target: Gal(b1-4)GlcNAc(b1-3)Gal(b1-4)GlcNAc(b1-3)Gal(b1-4)GlcNAc(b1-3)Gal(b1-4)GlcNAc(b1-2)[Gal(b1-4)GlcNAc(b1-3)Gal(b1-4)GlcNAc(b1-3)Gal(b1-4)GlcNAc(b1-3)Gal(b1-4)GlcNAc(b1-6)]Man(a1-6)[Gal(b1-4)GlcNAc(b1-3)Gal(b1-4)GlcNAc(b1-3)Gal(b1-4)GlcNAc(b1-3)Gal(b1-4)GlcNAc(b1-2)Man(a1-3)]Man(b1-4)GlcNAc(b1-4)[Fuc(a1-6)]GlcNAc
Procedure, shortened: as §1

[20] = target: Gal(b1-4)GlcNAc(b1-3)Gal(b1-4)GlcNAc(b1-3)Gal(b1-4)GlcNAc(b1-3)Gal(b1-4)GlcNAc(b1-3)Gal(b1-4)GlcNAc(b1-2)Man(a1-3)[Gal(b1-4)GlcNAc(b1-3)Gal(b1-4)GlcNAc(b1-3)Gal(b1-4)GlcNAc(b1-3)Gal(b1-4)GlcNAc(b1-3)Gal(b1-4)GlcNAc(b1-2)Man(a1-6)]Man(b1-4)GlcNAc(b1-4)GlcNAc
Procedure, shortened: as §1

[21] = target: Gal(b1-4)GlcNAc(b1-3)Gal(b1-4)GlcNAc(b1-3)Gal(b1-4)GlcNAc(b1-3)Gal(b1-4)GlcNAc(b1-3)Gal(b1-4)GlcNAc(b1-2)Man(a1-3)[Gal(b1-4)GlcNAc(b1-3)Gal(b1-4)GlcNAc(b1-3)Gal(b1-4)GlcNAc(b1-3)Gal(b1-4)GlcNAc(b1-3)Gal(b1-4)GlcNAc(b1-2)Man(a1-6)]Man(b1-4)GlcNAc(b1-4)[Fuc(a1-6)]GlcNAc
Procedure, shortened: as §1

[22] = target: Gal(b1-4)GlcNAc(b1-3)Gal(b1-4)GlcNAc(b1-3)Gal(b1-4)GlcNAc(b1-3)Gal(b1-4)GlcNAc(b1-3)Gal(b1-4)GlcNAc(b1-2)[Gal(b1-4)GlcNAc(b1-3)Gal(b1-4)GlcNAc(b1-3)Gal(b1-4)GlcNAc(b1-3)Gal(b1-4)GlcNAc(b1-3)Gal(b1-4)GlcNAc(b1-6)]Man(a1-6)[Gal(b1-4)GlcNAc(b1-3)Gal(b1-4)GlcNAc(b1-3)Gal(b1-4)GlcNAc(b1-3)Gal(b1-4)GlcNAc(b1-3)Gal(b1-4)GlcNAc(b1-2)Man(a1-3)]Man(b1-4)GlcNAc(b1-4)[Fuc(a1-6)]GlcNAc
Procedure, shortened: as §1

[23] = target: Gal(b1-4)GlcNAc(b1-3)Gal(b1-4)GlcNAc(b1-3)Gal(b1-4)GlcNAc(b1-3)Gal(b1-4)GlcNAc(b1-3)Gal(b1-4)GlcNAc(b1-3)Gal(b1-4)GlcNAc(b1-2)Man(a1-3)[Gal(b1-4)GlcNAc(b1-3)Gal(b1-4)GlcNAc(b1-3)Gal(b1-4)GlcNAc(b1-3)Gal(b1-4)GlcNAc(b1-3)Gal(b1-4)GlcNAc(b1-3)Gal(b1-4)GlcNAc(b1-2)Man(a1-6)]Man(b1-4)GlcNAc(b1-4)GlcNAc
Procedure, shortened: as §1

B1: Gal 3C (Homo sapiens), P17931 (protein)
chain: YGAPAGPLIVPYNLPLPGGVVPRMLITILGTVKPNANRIALDFQRGNDVAFHFNPRFNENNRRVIVCNTKLDNNWGREERQSVFPFESGKPFKIQVLVEPDHFKVAVNDAHLLQYNHRVKKLNEISKLGISGDIDLTSASYTMI
glycan array binding signal (z-score) [1]: -0.212
glycan array binding signal (z-score) [2]: 1.07
glycan array binding signal (z-score) [3]: -0.106
glycan array binding signal (z-score) [4]: -0.196
glycan array binding signal (z-score) [5]: -0.229
glycan array binding signal (z-score) [6]: -0.117
glycan array binding signal (z-score) [7]: -0.259
glycan array binding signal (z-score) [8]: -0.295
glycan array binding signal (z-score) [9]: -0.222
glycan array binding signal (z-score) [10]: -0.269
glycan array binding signal (z-score) [11]: -0.068
glycan array binding signal (z-score) [12]: 1.95
glycan array binding signal (z-score) [13]: -0.277
glycan array binding signal (z-score) [14]: -0.222
glycan array binding signal (z-score) [15]: 4.24
glycan array binding signal (z-score) [16]: 4.41
glycan array binding signal (z-score) [17]: 5.03
glycan array binding signal (z-score) [18]: 4.24
glycan array binding signal (z-score) [19]: 4.44
glycan array binding signal (z-score) [20]: 4.06
glycan array binding signal (z-score) [21]: 6.46
glycan array binding signal (z-score) [22]: 6.39
glycan array binding signal (z-score) [23]: 4.39
